This is an account of results in PMC5540273 (PLoS ONE, 2017).
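Further: KINOMEscan kinase panel screen.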

One test has as its system CSF1R-autoinhibited. To be noted: concentration: 1 μM, replicates: in singlicate; n = 1.
In the case of `COc1cc2ncn(-c3cc(OCC4CCCO4)c(C(N)=O)s3)c2cc1OC` (centres unmarked) [GSK204607], the “%Inh” value is recorded as 3%.
`C[C@@H]1CCCCN1c1cc(-c2ccc3c(N)n[nH]c3c2)nc(N)n1` [GSK2258759]: the “%Inh” value is on record as 13%.
Turning to `COc1ccc(C2=C(Nc3cccc(C(=O)O)c3)C(=O)NC2=O)cc1` [SB-390765], the “%Inh” value is on record as 26%.
As to `CCCc1ccc(S(=O)(=O)NC2CCN(c3ccnc(Nc4ccc(F)cc4)n3)C2)cc1` (centres unmarked) [GSK1379715], the “%Inh” value was 0%.
Turning to `O=C(Nc1ccccc1)Nc1cccc(Oc2ccc3nccn3n2)c1`, the “%Inh” value is 0%.
Regarding `Cn1ccc2ncnc(Oc3ccc(Nc4nc5ccccc5[nH]4)cc3)c21`, the “%Inh” value was 0%.
With `Cc1cccc(-c2cc(Nc3ccncc3)c3ccccc3n2)n1` [GSK223675], the “%Inh” value stood at 0%.
Consider `Cc1ccc(NC(=O)Nc2cccc(Cl)c2)cc1-c1ccc(C(=O)Nc2ccncc2)cc1` [GSK1398468], for which the “%Inh” value turned out to be 12%.
For `COc1ccc(CNC(=O)NC2CCN(c3ccnc(Nc4cc(OC)c(OC)c(OC)c4)n3)C2)cc1` (centres unmarked) [GSK1379748], the “%Inh” value is recorded as 17%.
The same measure, in the same setting: with `O=S(=O)(c1ccc(-c2ccnc3[nH]ccc23)cc1)N1CCCC1` [GSK846226] the figure was 0%; with `COc1ccccc1-c1ccc2c(NC(=O)C3CC3)n[nH]c2n1` [SB-711239], 30%.
For the compound `Cl.O=C(Nc1cccc(-c2nn3ncccc3c2-c2ccnc(Nc3cccnc3)n2)c1)c1c(F)cccc1F` [GSK312879], the “%Inh” value worked out at 0%.
For `O=C(Nc1n[nH]c2nc(-c3nccs3)c(Br)cc12)C1CCCC1` [SB-742609], the “%Inh” value worked out at 0%.
`COc1cc(Nc2nccc(N3CCC(NC(=O)Nc4cc(C)ccc4C)C3)n2)cc(OC)c1OC` (centres unmarked) [GSK1379762]: the “%Inh” value is 0%.
The same measure, in the same setting: with `CC(=O)Nc1nc2cnc(Nc3cc(NC(=O)c4cccc(CCC#N)c4)ccc3C)nc2s1` the figure was 0%; with `Cc1cc(N2Cc3ccccc3C2)nc(Nc2ccc(S(=O)(=O)N3CCOCC3)cc2)n1.Cl` [GSK1669917], 0%.
As for `Cc1cccc(-c2nc(C)cc(Nc3ccncc3)n2)n1` [GSK257997], the “%Inh” value is 0%.
Regarding `O=c1cc(N2CCOCC2)nc2n(Cc3cccc(Cl)c3Cl)ccn12` [GSK2286295], the “%Inh” value is recorded as 0%.
In the case of `Cc1cc(-c2ccc3c(c2)CC[C@@H](N[C@@H](C)c2ccccc2)C3)cnc1N.Cl` [GW412617], the “%Inh” value is 0%.
In the case of `COc1ccccc1CNC(=O)c1cc(C(=O)c2ccccc2C)c[nH]1` [GSK364507], the “%Inh” value is 0%.
`Cc1cccc(-c2nc(Nc3cccc(C(N)=O)c3)c3ccccc3n2)n1` [GW876019]: the “%Inh” value is listed as 0%.
On to `Cc1csc(-c2nc(Nc3ccncc3)c3ccccc3n2)n1` [GW869640], for which the “%Inh” value turned out to be 28%.
Take `CS(=O)(=O)c1ccc(-c2nc3n(c2-c2ccncc2)CCC3)cc1` [SKF-105942]: the “%Inh” value is listed as 0%.
With `Nc1ncnc2[nH]c(-c3ccccc3)nc12` [AH5015], the “%Inh” value is 7%.
As for `Cc1cccc(-c2nc(Nc3ccncc3)c3ccccc3n2)n1` [GW855857], the “%Inh” value was 0%.
As for `COC(=O)c1c(-c2ccccc2)c2cc(OC)ccc2c(=O)n1Cc1ccccc1`, the “%Inh” value worked out at 20%.
Consider `Cc1c(Cn2ccn3c(=O)cc(N4CCOCC4)nc23)cccc1C(F)(F)F` [GSK2289044], for which the “%Inh” value stood at 0%.
In the case of `COc1ccc(Nc2nccc(-c3cccc(NC(=O)c4cc5cc(F)ccc5[nH]4)c3)n2)cc1` [GSK1229782], the “%Inh” value worked out at 57%.
As for `O=C(O)COc1ncnc2cc(-c3ccc4[nH]ncc4c3)sc12`, the “%Inh” value was 0%.
Consider `Cc1ccc(-c2cc(-c3c[nH]nc3-c3ccccn3)ccn2)cc1` [GW684088], for which the “%Inh” value was determined as 49%.
`Cc1c(O)cccc1Nc1ccnc2ccc(C(F)(F)F)cc12.Cl` [GW466413]: the “%Inh” value is given as 0%.
As for `CS(=O)(=O)c1ccc(-c2c(-c3ncn[nH]3)sc(N3CCOCC3)c2C#N)cc1`, the “%Inh” value came out at 0%.
On to `Fc1cccc(COc2nnc(-c3ccc4c(c3)CCO4)o2)c1`, for which the “%Inh” value is 0%.
For the compound `COc1cc2ncnc(Nc3ccc4nc(-c5ccccc5)[nH]c4c3)c2cc1OC.Cl` [GW282450], the “%Inh” value is listed as 0%.

The test system of another test is CSF1R. As to conditions: concentration: 1 μM, replicates: in singlicate; n = 1.
`COc1cc2ncn(-c3cc(OCC4CCCO4)c(C(N)=O)s3)c2cc1OC` (centres unmarked) [GSK204607]: the “%Inh” value is given as 5%.
Turning to `C[C@@H]1CCCCN1c1cc(-c2ccc3c(N)n[nH]c3c2)nc(N)n1` [GSK2258759], the “%Inh” value was 2%.
In the case of `COc1ccc(C2=C(Nc3cccc(C(=O)O)c3)C(=O)NC2=O)cc1` [SB-390765], the “%Inh” value is reported as 18%.
Turning to `CCCc1ccc(S(=O)(=O)NC2CCN(c3ccnc(Nc4ccc(F)cc4)n3)C2)cc1` (centres unmarked) [GSK1379715], the “%Inh” value stood at 0%.
As to `O=C(Nc1ccccc1)Nc1cccc(Oc2ccc3nccn3n2)c1`, the “%Inh” value amounted to 99.6%.
As to `Cn1ccc2ncnc(Oc3ccc(Nc4nc5ccccc5[nH]4)cc3)c21`, the “%Inh” value came to 17%.
On to `Cc1cccc(-c2cc(Nc3ccncc3)c3ccccc3n2)n1` [GSK223675], for which the “%Inh” value is recorded as 8%.
The same measure, in the same setting: with `Cc1ccc(NC(=O)Nc2cccc(Cl)c2)cc1-c1ccc(C(=O)Nc2ccncc2)cc1` [GSK1398468] the figure was 78%.
On to `COc1ccc(CNC(=O)NC2CCN(c3ccnc(Nc4cc(OC)c(OC)c(OC)c4)n3)C2)cc1` (centres unmarked) [GSK1379748], for which the “%Inh” value is listed as 13%.
Regarding `O=S(=O)(c1ccc(-c2ccnc3[nH]ccc23)cc1)N1CCCC1` [GSK846226], the “%Inh” value turned out to be 17%.
For `COc1ccccc1-c1ccc2c(NC(=O)C3CC3)n[nH]c2n1` [SB-711239], the “%Inh” value is 0%.
For the compound `Cl.O=C(Nc1cccc(-c2nn3ncccc3c2-c2ccnc(Nc3cccnc3)n2)c1)c1c(F)cccc1F` [GSK312879], the “%Inh” value is 17%.
Same read-out and setting: with `O=C(Nc1n[nH]c2nc(-c3nccs3)c(Br)cc12)C1CCCC1` [SB-742609] the figure was 3%.
On to `COc1cc(Nc2nccc(N3CCC(NC(=O)Nc4cc(C)ccc4C)C3)n2)cc(OC)c1OC` (centres unmarked) [GSK1379762], for which the “%Inh” value was 14%.
On to `CC(=O)Nc1nc2cnc(Nc3cc(NC(=O)c4cccc(CCC#N)c4)ccc3C)nc2s1`, for which the “%Inh” value worked out at 90.9%.
With `Cc1cc(N2Cc3ccccc3C2)nc(Nc2ccc(S(=O)(=O)N3CCOCC3)cc2)n1.Cl` [GSK1669917], the “%Inh” value came to 4%.
Take `Cc1cccc(-c2nc(C)cc(Nc3ccncc3)n2)n1` [GSK257997]: the “%Inh” value is given as 0%.
As to `O=c1cc(N2CCOCC2)nc2n(Cc3cccc(Cl)c3Cl)ccn12` [GSK2286295], the “%Inh” value was determined as 25%.
Consider `Cc1cc(-c2ccc3c(c2)CC[C@@H](N[C@@H](C)c2ccccc2)C3)cnc1N.Cl` [GW412617], for which the “%Inh” value was found to be 27%.
Consider `COc1ccccc1CNC(=O)c1cc(C(=O)c2ccccc2C)c[nH]1` [GSK364507], for which the “%Inh” value was 11%.
`Cc1cccc(-c2nc(Nc3cccc(C(N)=O)c3)c3ccccc3n2)n1` [GW876019]: the “%Inh” value was 0%.
The same measure, in the same setting: with `Cc1csc(-c2nc(Nc3ccncc3)c3ccccc3n2)n1` [GW869640] the figure was 0%; with `CS(=O)(=O)c1ccc(-c2nc3n(c2-c2ccncc2)CCC3)cc1` [SKF-105942], 0%.
Consider `Nc1ncnc2[nH]c(-c3ccccc3)nc12` [AH5015], for which the “%Inh” value was 13%.
As for `Cc1cccc(-c2nc(Nc3ccncc3)c3ccccc3n2)n1` [GW855857], the “%Inh” value is recorded as 0%.
With `COC(=O)c1c(-c2ccccc2)c2cc(OC)ccc2c(=O)n1Cc1ccccc1`, the “%Inh” value was 51%.
As for `Cc1c(Cn2ccn3c(=O)cc(N4CCOCC4)nc23)cccc1C(F)(F)F` [GSK2289044], the “%Inh” value was 9%.
As for `COc1ccc(Nc2nccc(-c3cccc(NC(=O)c4cc5cc(F)ccc5[nH]4)c3)n2)cc1` [GSK1229782], the “%Inh” value came to 10%.
Consider `O=C(O)COc1ncnc2cc(-c3ccc4[nH]ncc4c3)sc12`, for which the “%Inh” value is reported as 0%.
As to `Cc1ccc(-c2cc(-c3c[nH]nc3-c3ccccn3)ccn2)cc1` [GW684088], the “%Inh” value amounted to 14%.
For `Cc1c(O)cccc1Nc1ccnc2ccc(C(F)(F)F)cc12.Cl` [GW466413], the “%Inh” value came to 0%.
On the same count and under the same terms, the same measure for `CS(=O)(=O)c1ccc(-c2c(-c3ncn[nH]3)sc(N3CCOCC3)c2C#N)cc1`: 27%; for `Fc1cccc(COc2nnc(-c3ccc4c(c3)CCO4)o2)c1`: 11%; for `COc1cc2ncnc(Nc3ccc4nc(-c5ccccc5)[nH]c4c3)c2cc1OC.Cl` [GW282450]: 3%.
